# Tested on: not listed separately
# Assay: compounds binding Alexa647 anti-His antibody – biochemical, small-molecule microarray, 635 nm fluorescence, artefact control for SMM control protein annotation, primary screen (AID 1128);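 further: score merges feature fluorescence with signal-to-noise for each printed compound spot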
# Conditions: higher = more signal
row,Compound,composite z-score
1,COC(=O)CC=C[C@@H](C)[C@H](OCc1cccc(-c2ccccc2)c1)C1CCCCC1,-0.791
2,O=C(NN=C1C[C@@H](O)[C@@H](O)[C@@H]2[C@@H]3C(=O)N(Cc4ccccc4)C(=O)[C@@H]3CC[C@@H]12)OCc1ccccc1,0.298
3,COc1ccc(COC(=O)NN=C2C[C@@H](O)[C@@H](O)[C@@H]3[C@@H]4C(=O)N(Cc5ccccc5)C(=O)[C@@H]4CC[C@H]23)cc1,-0.382
4,COc1ccc(O[C@H]2C=C[C@@H](c3ccccc3)O[C@@H]2CON=C(C)CCC(=O)OC[C@H]2O[C@H](c3ccccc3)C=C[C@@H]2Oc2ccc(OC)cc2)cc1,0.704
5,CCCNC(=O)OC[C@H]1O[C@H](CCON=Cc2ccc(C(=O)N3[C@H](c4ccc(C)cc4)[C@@H](C)CC[C@H]3C(=O)OC)cc2)C=C[C@@H]1Oc1ccc(OC)cc1,1.77
6,CCOC(=O)CCN1C(=O)[C@H]2[C@H]3[C@H](O)[C@H](O)CC(=NNC(=O)OCc4ccccc4)[C@@H]3CC[C@H]2C1=O,0.553
7,C[C@@H](c1ccccc1)N1C(=O)[C@H]2[C@H]3[C@H](O)[C@H](O)CC(=NOCc4ccccc4)[C@H]3CC[C@H]2C1=O,1.2
8,COC(=O)CC=C[C@@H](C)[C@@H](C=NOC[C@@H](O)[C@H]1O[C@@H]2OC(C)(C)O[C@@H]2[C@H]1O)NS(=O)(=O)c1ccc(C)cc1,1.93
9,O=C(NN=C1C[C@@H](O)[C@@H](O)[C@@H]2[C@@H]3C(=O)N(C4CCCCC4)C(=O)[C@@H]3CC[C@H]12)OCc1ccccc1,-0.156
10,Cc1cc2c(nc1C)CCCCN2CC(C)ON=C[C@@H](C)[C@H](OCc1ccccc1)C(C)C (stereo partly specified),1.92
11,CCOC(=O)[C@H](CC(C)C)NC(=O)CCC1CC(OC(=O)NCc2cccc3ccccc23)CC2(CCCC(COC(=O)NCCC(C)C)O2)O1 (stereo partly specified),-0.121
12,CC(C)CON=C1C[C@@H](O)[C@@H](O)[C@@H]2[C@@H]3C(=O)N(C[C@@H]4CCCO4)C(=O)[C@@H]3CC[C@@H]12,0.0488
13,C=CC[C@@H]1C=C[C@H](ON=C(C)CCC(=O)OC[C@H]2O[C@H](c3ccccc3)C=C[C@@H]2Oc2ccc(OC)cc2)[C@@H](CO)O1,0.14
14,CO[C@@H]1COC(=O)CC=C[C@@H](C)[C@@H]2C=C[C@H](O)[C@@H](COC(=O)CC=C[C@H]1C)O2,-0.143
15,COC(=O)[C@H](C)NC(=O)CCC1CC(OC(=O)NCc2cccc3ccccc23)CC2(CCCC(COC(=O)NCC(c3ccccc3)c3ccccc3)O2)O1 (stereo partly specified),1.04

# Tested on: Human papillomavirus type 1a E7 protein (residues 1-88)
# Assay: HPV1a E7 small-molecule binders, primary screen, biochemical, small-molecule microarray, residues 1-88, 635 nm (AID 1129)
# Conditions: small-molecule microarray binding, fluorescence 635 nm; higher = more signal
row,Compound,composite z-score
1,CCN1C(=O)[C@@H]2[C@H]3C(=CC[C@@H]2C1=O)C1(OCCCO1)[C@H]1O[C@H]1[C@H]3O,1.04
2,CCOC(=O)[C@H](Cc1ccccc1)NC(=O)CCC1CC(OC(=O)NCCc2ccc(F)cc2)CC2(CCCC(COC(=O)NCCc3ccccc3OC)O2)O1 (stereo partly specified),1.15
3,CCOC(=O)NN=C1C[C@@H](O)[C@@H](O)[C@@H]2[C@@H]3C(=O)N(c4cccc(Oc5ccccc5)c4)C(=O)[C@@H]3CC[C@H]12,0.34
4,CCCCC#C[C@@H]1C=C[C@H](Oc2ccc(C(=O)OC)cc2)[C@@H](COC(=O)OCC)O1,0.459
5,CCCNC(=O)OC[C@H]1O[C@H](CCON=C(C)CCN2CCc3nc(CC)c(CC)cc3C2)C=C[C@@H]1Oc1ccc(OC)cc1,-0.476
6,CCC1=NOC(CCC2CC(OC(=O)NCc3cccc4c3OCO4)CC3(CCCC(COC(=O)NCCc4ccccc4OC)O3)O2)C1 (stereo unspecified),1.19
7,CO[C@@H]1COC(=O)CC=C[C@H](C)[C@H](OC)COC(=O)[C@H](C)NC(=O)CC=C[C@H]1C,-1.35
8,C#CCCCON=C1C[C@@H](O)[C@@H](O)[C@@H]2[C@@H]3C(=O)N(C(C)(C)C)C(=O)[C@@H]3CC[C@H]12,-0.204
9,CCOC(=O)[C@H](Cc1ccccc1)NC(=O)CCC1CC(OC(=O)NCc2ccc3c(c2)OCO3)CC2(CCCC(COC(=O)NCCC(C)C)O2)O1 (stereo partly specified),0.57
10,COC(=O)CC=C[C@@H](C)[C@@H](C=NO[C@H](C)c1cn([C@H](CO)Cc2ccccc2)nn1)NS(=O)(=O)c1ccc(C)cc1,0.611
11,CCN1C(=O)[C@H]2[C@H]3[C@H](O)[C@H](O)CC(=O)[C@@H]3CC[C@H]2C1=O,0.899
12,CCO[C@H](c1cc(OC)cc([N+](=O)[O-])c1OC)[C@H](C)C=CCC(=O)OC,-0.467
13,COC(=O)[C@H](C)NC(=O)CCC1CC(OC(=O)NCCc2ccc(F)cc2)CC2(CCCC(COC(=O)NCc3cccc(C(F)(F)F)c3)O2)O1 (stereo partly specified),0.637
14,CCOC(=O)[C@H](CC(C)C)NC(=O)CCC1CC(OC(=O)NCc2ccc3c(c2)OCO3)CC2(CCCC(COC(=O)NCc3cccc(C(F)(F)F)c3)O2)O1 (stereo partly specified),0.218
15,COC(=O)[C@H](C)NC(=O)CCC1CC(OC(=O)NCc2ccc3c(c2)OCO3)CC2(CCCC(COC(=O)NCc3cccc(C(F)(F)F)c3)O2)O1 (stereo partly specified),0.741
16,C[C@@H](c1ccccc1)N1C(=O)[C@H]2[C@H]3[C@H](O)[C@H](O)CC(=NO[C@@H]4O[C@H](CO)[C@@H](O)[C@H](O)[C@H]4O)[C@H]3CC[C@H]2C1=O,0.76
17,CCc1cc2c(nc1CC)CCN(CCC(C)=NO[C@H](C)c1cn([C@H](CO)Cc3ccccc3)nn1)C2,0.282
18,O=C1C[C@@H](O)[C@@H](O)[C@@H]2[C@@H]3C(=O)N(Cc4ccccc4)C(=O)[C@@H]3CC[C@@H]12,0.789

row,Compound,composite z-score
1,COc1ccc(O[C@H]2C=C[C@@H](c3ccccc3)O[C@@H]2CON=CC[C@@H]2C=C[C@H](OC(C)=O)[C@@H](COC(C)=O)O2)cc1,-0.311
2,Cc1ccc(S(=O)(=O)n2c3ccccc3c3nnc(C(=O)c4ccccc4)nc32)cc1,-0.0414
3,CCCNC(=O)OC[C@H]1O[C@H](CCON=C(C)CCC(=O)OC[C@H]2O[C@H](c3ccccc3)C=C[C@@H]2Oc2ccc(OC)cc2)C=C[C@@H]1Oc1ccc(OC)cc1,-1.45
4,COC(=O)CC=C[C@@H](C)[C@H](OCc1cccc(-c2ccccc2)c1)C1CCCCC1,-0.46
5,O=C(NN=C1C[C@@H](O)[C@@H](O)[C@@H]2[C@@H]3C(=O)N(Cc4ccccc4)C(=O)[C@@H]3CC[C@@H]12)OCc1ccccc1,-0.0375
6,COc1ccc(COC(=O)NN=C2C[C@@H](O)[C@@H](O)[C@@H]3[C@@H]4C(=O)N(Cc5ccccc5)C(=O)[C@@H]4CC[C@H]23)cc1,-0.111
7,COc1ccc(O[C@H]2C=C[C@@H](c3ccccc3)O[C@@H]2CON=C(C)CCC(=O)OC[C@H]2O[C@H](c3ccccc3)C=C[C@@H]2Oc2ccc(OC)cc2)cc1,-2.01
8,CCCNC(=O)OC[C@H]1O[C@H](CCON=Cc2ccc(C(=O)N3[C@H](c4ccc(C)cc4)[C@@H](C)CC[C@H]3C(=O)OC)cc2)C=C[C@@H]1Oc1ccc(OC)cc1,0.838
9,CCOC(=O)CCN1C(=O)[C@H]2[C@H]3[C@H](O)[C@H](O)CC(=NNC(=O)OCc4ccccc4)[C@@H]3CC[C@H]2C1=O,0.687
10,C[C@@H](c1ccccc1)N1C(=O)[C@H]2[C@H]3[C@H](O)[C@H](O)CC(=NOCc4ccccc4)[C@H]3CC[C@H]2C1=O,1.17
11,COC(=O)CC=C[C@@H](C)[C@@H](C=NOC[C@@H](O)[C@H]1O[C@@H]2OC(C)(C)O[C@@H]2[C@H]1O)NS(=O)(=O)c1ccc(C)cc1,0.607
12,O=C(NN=C1C[C@@H](O)[C@@H](O)[C@@H]2[C@@H]3C(=O)N(C4CCCCC4)C(=O)[C@@H]3CC[C@H]12)OCc1ccccc1,-0.387
13,Cc1cc2c(nc1C)CCCCN2CC(C)ON=C[C@@H](C)[C@H](OCc1ccccc1)C(C)C (stereo partly specified),-0.598
14,CCOC(=O)[C@H](CC(C)C)NC(=O)CCC1CC(OC(=O)NCc2cccc3ccccc23)CC2(CCCC(COC(=O)NCCC(C)C)O2)O1 (stereo partly specified),0.572
15,CC(C)CON=C1C[C@@H](O)[C@@H](O)[C@@H]2[C@@H]3C(=O)N(C[C@@H]4CCCO4)C(=O)[C@@H]3CC[C@@H]12,-0.0845
16,C=CC[C@@H]1C=C[C@H](ON=C(C)CCC(=O)OC[C@H]2O[C@H](c3ccccc3)C=C[C@@H]2Oc2ccc(OC)cc2)[C@@H](CO)O1,-0.214
17,CO[C@@H]1COC(=O)CC=C[C@@H](C)[C@@H]2C=C[C@H](O)[C@@H](COC(=O)CC=C[C@H]1C)O2,-1.07
18,COC(=O)[C@H](C)NC(=O)CCC1CC(OC(=O)NCc2cccc3ccccc23)CC2(CCCC(COC(=O)NCC(c3ccccc3)c3ccccc3)O2)O1 (stereo partly specified),1.15

# Source: PubChem BioAssay
